Results: PubChem BioAssay (NCI)
This is part of a sample that, as a whole, favours compounds with a hit. Of some 83,000 tested, about 20% had one in any assay.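 Each cell line was grown in a 96-well plate and treated with one concentration of compound for 48 hours. Values below 10 were considered active.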 Activity calls are given as the source filed them.

What follows are compounds tested on HL-60(TB) leukemia (assay: NCI-60 one-dose screen, 48 h (100 = growth as untreated, 0 = no growth, -100 = all killed)). Conditions: 10 µM unless noted.
With `O=C(/C=C/c1cccnc1)NCCCCC1CCCN(C(=O)c2ccccc2)C1` (stereo not given) the growth was 63.6% (inactive). `O=C(Nc1ccc2c(c1)OCCO2)C(=O)c1c[nH]c2ccccc12` was tested, and the growth was 13.7% (inactive). In the case of `C=CC(C)C(C)(C)O` (stereo not given), the growth is reported as 97.7% (inactive). `CC(C)(C)[Si](C)(C)OC1[C@@H](COC(=O)NC(=O)CCl)O[C@@H](n2cnc3c(N)ncnc32)[C@H]1O[Si](C)(C)C(C)(C)C` (stereo not given in full) was tested, and the growth was -48.3% (active). For `CCCCCCCCCCCCCCCCN(C(C)c1ccccc1)S(=O)(=O)c1ccc(OC)c(N)c1` (stereo not given), the growth was 98.2% (inactive). With `Nc1cc(O)cc(O)c1` the growth was 98.6% (inactive). With `O=C(Nc1ccc(F)cc1)c1ccc(C(=O)Nc2ccc(F)cc2)cc1` the growth was 107% (inactive). With `O=C(CN1CCN(c2ccccc2)CC1)N1CCN(c2nnc(-c3ccc(Cl)cc3)c(-c3ccc(Cl)cc3)n2)CC1` the growth was -40.7% (active). `CC(=O)c1cnc2ccc(-c3cc(Cl)c(O)c(Cl)c3)nc2c1NC1CCC(CN(C)C)CC1` (stereo not given) was tested, and the growth was -14.8% [2.5 µM] (active). With `CC1(C)CC[C@]2(C(=O)O)CC[C@]3(C)C(=CC[C@@H]4[C@@]5(C)C/C(=C/c6ccco6)C(=O)C(C)(C)[C@@H]5CC[C@]43C)[C@@H]2C1` the growth was -16.4% [100 µM] (active). For `Cc1ccc(-c2nc(SCC(=O)Nc3nc(-c4ccc(Cl)cc4)cs3)[nH]c(=O)c2C#N)cc1`, the growth was 111% (inactive). For `COc1cc(-c2cc3ncccc3c3nc(OCCN(C)C)c4cccnc4c23)cc(OC)c1OC`, the growth was 36.9% (inactive). For `C#CC[C@@H]1C[C@]2(C)[C@H]3CC[C@@H]4[C@H]5[C@H](C(=C)C)CC[C@]5(C(=O)O)CC[C@@]4(C)[C@]3(C)CC[C@H]2C(C)(C)[C@H]1O`, the growth was 44.2% (inactive). For `COc1ccc(Cl)c(Nc2nc3ccccc3nc2NS(=O)(=O)c2cccc(NC(=O)C(C)(C)N)c2)c1`, the growth was 32.6% (inactive). In the case of `COc1ccc(-c2nc3sccn3c2-c2ccnc(NCCNS(=O)(=O)c3ccc(C(F)(F)F)cc3)n2)cc1`, the growth is reported as 4.59% (active). In the case of `COc1cc(NC(=O)c2cc3ccccc3nc2Nc2ccc(F)cc2)cc(OC)c1OC`, the growth is reported as 47.2% (inactive). With `O=c1[nH]c(=O)n(C2C[C@H](O)[C@@H](CO)O2)cc1C(F)(F)F` (stereo not given in full) the growth was 85.8% (inactive). `NC(C(=O)O)C(O)c1ccc(OCc2ccccc2)c(OCc2ccccc2)c1` (stereo not given) was tested, and the growth was 105% (inactive). With `Oc1ccc(/C=C/c2ccc(O)cc2)cc1` the growth was 43.6% (inactive). In the case of `N#Cc1c(-c2ccccc2)nc(SCC(=O)N2CCN(c3ccccc3)CC2)[nH]c1=O`, the growth is reported as 62.5% (inactive). `COc1cc(C(=O)NNC(=O)c2ccccc2C(=O)O)cc(OC)c1OC` was tested, and the growth was 5.84% (active). In the case of `COC(=O)C1=NNC(=S)N(c2cc(C)[nH]n2)C(=O)C1`, the growth is reported as 100% (inactive). In the case of `COc1ccc(-c2c(N)n[nH]c2-c2cc3c(c(OC)c2OC)OCO3)cc1`, the growth is reported as 63.1% (inactive). `Nc1nc(Nc2ccccc2)c2ncn(Cc3ccc4c(c3)OCO4)c2n1` was tested, and the growth was 25.1% (inactive). In the case of `COc1cccc(-c2nc3occn3c2-c2ccnc(NCCCNS(=O)(=O)c3ccc(C(F)(F)F)cc3)n2)c1`, the growth is reported as 116% (inactive). In the case of `CCOC(=O)C1=CSC2=NC3=C(CCC/C3=C\c3ccc(Cl)cc3)C(c3ccc(Cl)cc3)N12` (stereo not given), the growth is reported as 79.7% (inactive). With `CC(=O)NCC(=O)Nc1ccc(-c2nnc3ccccn23)nc1.CC(=O)NCC(=O)Nc1ccc(-c2nnc3ccccn23)nc1.[Pt+2]` the growth was 109% (inactive). In the case of `CCn1c(SCc2ccc(C)cc2)nnc1-c1nn(-c2ccc(Cl)cc2Cl)c(-c2ccc(Cl)cc2)c1C`, the growth is reported as -13.1% (active). In the case of `COc1ccc(C2CC(c3ccc4ccccc4c3)=NN2c2nc(O)c(C3=c4cc(Cl)ccc4=NC3=O)s2)cc1` (stereo not given), the growth is reported as -6.68% (active). With `CNC(=O)c1cc(Oc2cccc3nc(Nc4ccc(F)c(Cl)c4)ccc23)ccn1` the growth was 31.1% (inactive). In the case of `COc1cc2c(cc1NC(=O)C(F)(F)F)-c1ccc(NC(=O)C(F)(F)F)cc1C2`, the growth is reported as 99.3% (inactive). In the case of `CCN(C(=O)c1cc2ccccc2[nH]1)[C@H]1CCC[C@@H](NCc2ccc(OC)cc2)C1`, the growth is reported as 117% (inactive). For `NC(=O)c1cc(I)ccc1NC(=O)COc1ccc(Cl)cc1Cl`, the growth was 76.9% (inactive). For `Cc1cc(O)ccc1O`, the growth was -14.1% (active). With `C=CCOc1cccc(/C=C/C(=O)c2sc(Nc3cccnc3)nc2C)c1` the growth was 43.3% (inactive). For `C=C(C)Cn1c(SCC(=O)c2cccs2)nc2sc3c(c2c1=O)CCCC3`, the growth was 63.2% (inactive). With `CC(C)(C)CC(C)(C)NC(=O)Nc1ncccc1OCc1ccccc1` the growth was 90.5% (inactive). For `O=C(c1nc2ccccc2[nH]1)C1C(c2ccc(Br)cc2)C2CC3CCCC[C@H]3N2[C@@]12C(=O)Nc1cc(Cl)ccc12` (stereo not given in full), the growth was 12.4% (inactive). With `COc1ccc2[nH]c(O)c(/C=c3/cc4c(c(-c5cc(OC)c(OC)c(OC)c5)n3)=Nc3ccccc3-4)c2c1` the growth was 58.8% (inactive). For `COc1ccc(-c2csc(NC(=O)Nc3nc(-c4ccc(OC)cc4)cs3)n2)cc1`, the growth was 80.6% (inactive).
